PubChem BioAssay AID602318 (Sanford-Burnham Center for Chemical Genomics, 2012)
The campaign covered roughly 1,900 compounds. About 550 (29%) were called active. Cut-off read from the data, not from the text of the source: active = inhibition above about 40%; inactive = the rest. Not all results are given here.

Target: 26S proteasome non-ATPase regulatory subunit 14 (Homo sapiens) (UniProt O00487)
Assay: Rpn11 (PSMD14) deubiquitinase inhibitors, confirmation, biochemical, fluorescence polarization, single concentration (AID 602318)
Conditions: purified human 26S proteasome, Ub4-pepOG fluorescence polarization; at 20 µM; active compounds read high; proteasome pretreated with epoxomicin

Chain of 26S proteasome non-ATPase regulatory subunit 14 (Homo sapiens) (O00487 whole entry, looked up): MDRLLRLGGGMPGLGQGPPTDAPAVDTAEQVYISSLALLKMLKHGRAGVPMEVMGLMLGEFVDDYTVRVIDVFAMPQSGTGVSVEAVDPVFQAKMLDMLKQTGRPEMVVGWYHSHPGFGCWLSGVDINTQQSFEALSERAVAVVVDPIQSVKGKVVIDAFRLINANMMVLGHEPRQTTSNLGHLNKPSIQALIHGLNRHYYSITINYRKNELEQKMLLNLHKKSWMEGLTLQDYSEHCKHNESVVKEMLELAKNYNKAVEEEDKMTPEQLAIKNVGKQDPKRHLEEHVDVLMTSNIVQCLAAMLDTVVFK

inhibition, inactive:
CCN1CCCC1CNC(=O)c1cc2c(=O)n(C)c3ccccc3c2n1C (stereo not given) 2.2%
Cc1cc(/C=N/Nc2ccc([N+](=O)[O-])cn2)c(C)n1-c1cccc(C(=O)O)c1 19.1%
CCC(C)Cn1c(O)cc2nn(-c3nc4ccccc4s3)c(=O)c-2c1C (stereo not given) 15.4%
CCC/C=C(\CCC)C(NC(=O)Cc1ccccc1)c1ccc(C(=O)OC)cc1 (stereo not given) -5.68%
CCCCCCSc1ccc([C@@H]2[C@H]3C(=O)N(CC)C(=O)[C@H]3[C@]3(C(=O)OC)CCCCN23)cc1 33.6%
CCNCc1cc2cc(C)ccc2[nH]c1=O 18.7%
COc1ccc2[nH]c(=O)c(-c3noc(-c4ccc(F)cc4)n3)cc2c1 3.41%
CCCOc1ccc(Cn2c(O)cc(=O)[nH]c2=O)cc1 20.3%
CN(C)CCOC1c2ccccc2-c2ccccc21 -6.33%
CCN(CC)C(=O)CSc1nc2ccccc2n1CC(=O)N1CCN(c2ccccc2OC)CC1 -7.43%
CCOc1cc(/C=C2\SC(N3CCCC(C)C3)=NC2=O)ccc1O (stereo not given) 11.7%
O=C(Nc1ccc(-c2nnc(-c3ccccc3)o2)cc1)c1ccc(Br)o1 11.5%
O=C1NC(=O)C2C1C(c1ccc([N+](=O)[O-])cc1)=NN2Cc1ccccc1 (stereo not given) 29.9%
CC1CCN(c2ccc3c(c2)S(=O)(=O)c2cc(C(=O)O)ccc2C3=O)CC1 30.4%
CC(C)CC1C(=O)N(Cc2cn(Cc3ccco3)nn2)CCS(=O)(=O)N1Cc1ccc(-c2ccc(Cl)c(Cl)c2)cc1 (stereo not given) 17.1%
CC(C)(C)NC(=O)CSC(=Nc1ccccc1F)NC#N 16.3%
CCOC(=O)N1CCC(NC(=O)C(NS(=O)(=O)c2ccc3c(c2)CCN3C(=O)CC)C(C)C)CC1 (stereo not given) 4.92%
COc1ccc(CC(=O)Nc2ccc(-c3nnc(-c4ccc(C)cc4)o3)cc2)cc1 -7.43%
CC(=O)Nc1ccccc1Sc1ccc2c3c(cccc13)C(=O)N(c1ccc(C)cc1)C2=O 1.98%
CCN1CCN(c2cc3nc(C)n(Cc4ccccc4)c(=O)c3cc2NC(=O)c2ccccc2F)CC1 17.4%
O=C(OCc1cc2ccccc2[nH]c1=O)c1cccnc1 -8.83%
Cc1oc2c(C)c3oc(=O)c(CC(=O)N[C@@H](CC(C)C)C(=O)N[C@@H](Cc4ccccc4)C(=O)O)c(C)c3cc2c1C 26.8%
Cc1ccc(NC(=O)CN2CCc3ccccc3C2)cc1 -8.38%
Nc1nonc1-n1nnc(C(=O)N/N=C/c2cc(Br)ccc2O)c1CSC1=NCCS1 24.8%
O=C(CSc1cccc2cccnc12)N/N=C/c1cccnc1 32.7%
CC(C)Cn1c(CCC(=O)O)ccc1-c1cccs1 -26.6%
CCCCCCCCCCOC(=O)Cn1c(COc2cccc(OC)c2)[n+](C)c2ccccc21 7.65%
COC(=O)c1ccc(OCC(=O)NC(C)(C)C)cc1 -8.84%
Cc1c(NC(=O)CSc2cccc3cccnc23)c(=O)n(-c2ccccc2)n1C 21.1%
Cc1ccc2cc(C#N)c(NCCNC(=S)NCCCN3CCOCC3)nc2c1 1.22%
COC1=C/C(=C/c2c(N)n3nc(CC(=O)N4CCOCC4)sc3nc2=O)C=CC1=O 31.8%
Oc1ccc(/C=N/Nc2nc(-c3ccccc3F)nc3ccccc23)c(O)c1 18.3%
Cc1ccc(Nc2ccccc2N)cc1 32.8%
Cc1nc2ccc(C(=O)N3CCSCC3)cc2s1 -7.54%
CN(C)c1ccc(-n2cccc2/C=C2/SC(=Nc3ccc(F)cc3)NC2=O)cc1 -10.9%
Cc1sc2nc(COC(=O)C(NC(=O)c3ccc(Cl)cc3Cl)C(C)C)[nH]c(=O)c2c1C (stereo not given) 34.7%
C/C(=N/Nc1nc(-c2ccccc2)c(CC(=O)O)s1)c1ccccc1 34%
COc1ccc(-n2c(SCC(=O)Nc3sc4c(c3C#N)CCCC4)nnc2-c2ccc(O)cc2)cc1 13.9%
CCc1ccc(NC(=O)CS(=O)CC(=O)NCCCc2ccccc2)cc1 (stereo not given) 20.8%
C=CCn1c(SCC(=O)NCc2ccccc2)nnc1-c1cc(Br)ccc1O -6.6%
Cc1ccc(-c2nnc(-c3ccc(NC(=O)c4cccs4)cc3)o2)cc1 -12.4%
C=CCn1c(=S)[nH]c2scc(-c3ccco3)c2c1=O 0.26%
Oc1c(CN2CCCC2)cc(COCc2ccccc2)c2cccnc12 14.7%
Cc1ccc(N=Cc2c(O)cc(C)oc2=O)c(C)c1 22.8%
Cc1cc(/C=C2/SC(=O)N(CC(=O)N3CCCC3)C2=O)ccc1N1CCOCC1 33.9%
CCOc1ccc(-n2c(O)c(/C=N/Nc3nnc(C)c(=O)[nH]3)c3ccccc3c2=O)cc1 38.6%
N#Cc1ccc(C(=O)Nc2cccc3cccnc23)c(F)c1 -21.1%
CC(=O)c1sc(N/N=C/c2ccc(C(C)C)cc2)nc1C -9.02%
Cc1cc(OCC(=O)Nc2nccs2)c2c(C)c(C)c(=O)oc2c1 38.8%
O=C(COc1cccc(F)c1)Oc1ccc(C(=O)c2ccccc2)cc1 -1.38%
NC(N)=N/N=C/c1ccc(OCc2ccc(Cl)cc2Cl)cc1 37%
Cc1nc2ccccc2nc(=O)c1NNc1ccc([N+](=O)[O-])cc1 24%
CCOc1cc(/C=C2\SC(N3CCCCC3)=NC2=O)ccc1O 18.3%
O=C(CCS(=O)(=O)c1cccc2nonc12)NCCc1ccccc1Cl -2.85%
CSC1=N/C(=C\C=C\c2cccs2)C(=O)S1 29.7%
C=CC[n+]1c(-c2ccc(C)cc2)csc1NNC(=O)Nc1ccccc1 9.49%
Cc1nc2ccccc2n1C(=O)N1CCOCC1 -9.96%
COc1cccc(NC(=O)C(C)Oc2ccccc2)c1 (stereo not given) -12.2%
Cc1ccc(NC(=O)c2c(NC(=O)CCC(=O)O)sc3c2CCCCC3)cc1 -3.94%
CCCS(=O)(=O)N1CCCC(C(=O)NCc2ccco2)C1 (stereo not given) -10.1%

inhibition, active:
CN=c1scc(-c2cc(OC)ccc2OC)n1/N=C/c1c(C)[nH]c2ccccc12 44.5%
COc1ccc(NC(=O)Cn2c(-c3ccc(OC)cc3)cn(-c3ccc(C)cc3)c2=O)cc1 42.8%
CCOc1ccc(-n2c(O)c(/C=N/c3ccnn3Cc3ccncc3)c3ccccc3c2=O)cc1 98.3%
COc1ccc(CNC(=O)c2nnn(CC(=O)Nc3cc(C)cc(C)c3)c2N)cc1 52.8%
CCOc1ccc(NC(=O)c2ccc(NC(=O)COC(=O)c3ccc(NC(=O)CC#N)cc3)cc2)cc1 103%
O=C(CSc1nc2ccccc2c(=O)[nH]1)Nc1nc(-c2ccc(Br)cc2)cs1 129%
CC(C)Oc1ccc(/C=C(\NC(=O)/C=C/c2ccco2)C(=O)NCCc2nc3ccccc3[nH]2)cc1 44.1%
Cc1c(N=Nc2ccc(N(C)C)cc2)c(=O)n(-c2ccccc2)n1C 47.2%
COc1cc(/C=C2/SC(=S)N(Cc3ccccc3)C2=O)cc(OC)c1O 49.8%
COc1cccc(/C=C(/CC(=O)Nc2ccc(N3CCOCC3)cc2)c2nc3ccccc3s2)c1 57.2%
COc1cccc(-c2nn(-c3ccccc3)cc2/C=C(\C#N)C(=O)NCCCn2ccnc2)c1 53.8%
CC(=O)/C(=N\Nc1ccc(Cl)cc1Cl)Sc1cccc2cccnc12 62.9%
Cc1cccc(OCc2nnc(SCc3nc4cc(C(F)(F)F)ccc4c(=O)[nH]3)o2)c1 57.8%
Cc1ccc(Nc2nc(Cl)c(C=O)s2)cc1 55%
N#Cc1c(-c2cccs2)nc(SCC(=O)c2ccc(Br)cc2)[nH]c1=O 46%
C=CC1=C(C(=O)O)N2C(=O)[C@@H](NC(=O)/C(=N/OCC(=O)O)c3csc(N)n3)[C@H]2SC1 66.5%
COc1ccc(Cl)cc1NC(=O)CCS(=O)(=O)c1ccc(Br)cc1 124%
O=C(O)c1ccc(NN=CC2=C(N3CCOCC3)/C(=C/c3ccccc3)CC2)cc1 48.1%
CS(=O)(=O)c1ccc2c(c1)SC1=NC(=O)/C(=C/c3ccco3)C(=N)N12 46.2%
CCc1ccc(-c2cc(C(=O)NCc3ccco3)c3ccccc3n2)s1 40.9%
